Values joined by “and” are separate entries in the source; they are usually repeats but may differ in a detail not shown here. Equal values may be shown once. Records with an inconclusive call do not appear. Active and inactive are the calls of the source. The calls were made as follows, unless noted: active = hit-call score of the fitted dose curve at least 0.9, where 1 is the maximum; inactive = score below 0.9.
Experiments:
[1] = ATG_PBREM_CIS: Attagene CIS-FACTORIAL HepG2 Assay for human Phenobarbital-responsive Enhancer Module (PBREM) (AID 2282955); conditions: HepG2 PBREM cis-reporter, Attagene multiplexed transcription; actives raise or lower the signal
Outline: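 Endogenous transcription factor activity was read from reporter transcripts in transiently transfected human HepG2 liver cells after 24 h dosing. RT-PCR products were fluorescently labelled, HpaI-cut and sized by capillary electrophoresis; activity fitted bidirectionally against DMSO baseline.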

[2] = biological target: Paired box protein Pax-6 (Homo sapiens) (UniProt P26367); experiment: ATG_Pax6_CIS: Attagene CIS-FACTORIAL HepG2 Assay for human Paired Box 6 (PAX6) (AID 2282956); conditions: HepG2 CIS-FACTORIAL PAX6 reporter transcription, RNA readout; actives raise or lower the signal
Outline: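 Read-out is reporter transcript level, measured by RT-PCR with fluorescent primer extension and capillary electrophoresis after 24 h dosing of transfected HepG2 cells. Activity in either direction fitted relative to DMSO control.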

[3] = ATG_PXRE_CIS: Attagene CIS-FACTORIAL HepG2 Assay for human Pregnane X Receptor Element (PXRE) (AID 2282957); conditions: HepG2 Attagene CIS-FACTORIAL PXRE reporter, mRNA; actives raise or lower the signal
Outline: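 After a 24 h chemical incubation, total RNA from transfected HepG2 cells was reverse-transcribed and reporter cDNA amplified, FAM-labeled, HpaI-digested and sized by capillary electrophoresis. DMSO served as baseline for bidirectional curve fitting.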

[4] = ATG_PPRE_CIS: Attagene CIS-FACTORIAL HepG2 Assay for human Peroxisome Proliferator-activated Response Element (PPRE) (AID 2282958); conditions: HepG2 PPRE cis-element reporter, Attagene transcription factor profiling; actives raise or lower the signal
Outline: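 Endogenous PPRE-driven transcription is measured in HepG2 cells carrying transfected multi-reporter constructs. Reporter transcripts are quantified by RT-PCR, HpaI digestion and capillary electrophoresis 24 h after dosing. DMSO baseline, bidirectional fit.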

[5] = ATG_RORE_CIS: Attagene CIS-FACTORIAL HepG2 Assay for human RAR-related Orphan Receptor Element (RORE) (AID 2282959); conditions: HepG2 Attagene cis-factorial RORE reporter, mRNA; actives raise or lower the signal
Outline: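 RORE reporter transcripts reflecting endogenous factor activity were read after 24 h compound exposure of transfected HepG2 cells, using reverse transcription, PCR, fluorescent labelling and capillary electrophoresis sizing. Gain or loss fitted against DMSO.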

[6] = biological target: Transcription factor Sp1 (Homo sapiens) (UniProt P08047); experiment: ATG_Sp1_CIS: Attagene CIS-FACTORIAL HepG2 Assay for human Specificity Protein 1 (Sp1) (AID 2282961); conditions: HepG2 Sp1 cis-reporter transcription, actives raise or lower the signal
Outline: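 Read-out is reporter transcript level, measured by RT-PCR and fluorescent capillary electrophoresis after 24 h chemical treatment. System: transiently transfected HepG2 cells reporting endogenous transcription factor activity; gain or loss fitted against DMSO baseline.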

[7] = ATG_SREBP_CIS: Attagene CIS-FACTORIAL HepG2 Assay for human Sterol Regulatory Element Binding (SREBP) (AID 2282962); conditions: HepG2 Attagene cis-factorial SREBP reporter, mRNA; actives raise or lower the signal
Outline: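 Endogenous SREBP activity read as cis-element-driven reporter transcript in transiently transfected HepG2, 24 h post-dosing; quantified via RT-PCR plus capillary electrophoresis of fluorescent fragments. Gain or loss of signal fitted relative to DMSO baseline.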

[8] = biological target: Signal transducer and activator of transcription 3 (Homo sapiens) (UniProt P40763); experiment: ATG_STAT3_CIS: Attagene CIS-FACTORIAL HepG2 Assay for human Signal Transducer and Activator of Transcription 3 (STAT3) (AID 2282963); conditions: HepG2, Attagene cis-factorial STAT3 reporter transcription; actives raise or lower the signal
Outline: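 Cis-factorial format: endogenous transcription factors in HepG2 drive transfected reporter units. After 24 h treatment, reporter RNA was reverse-transcribed, amplified, FAM-labelled and HpaI-digested before CE analysis; activity scored in both directions against DMSO.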

[9] = ATG_TA_CIS: Attagene CIS-FACTORIAL HepG2 Assay for human TA Basal Promoter (AID 2282964); conditions: HepG2 Attagene CIS-factorial TA basal promoter reporter; actives raise or lower the signal
Outline: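 HepG2 cells transiently transfected with multiplexed cis-promoter reporter units, dosed 24 h. Reporter mRNA measured by RT-PCR, 6-FAM labelling, HpaI digestion and capillary electrophoresis; bidirectional fit versus DMSO baseline, serving as background control.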

[10] = ATG_TCF_b_cat_CIS: Attagene CIS-FACTORIAL HepG2 Assay for human T-Cell-Factor with beta-catenin (TCF/b-cat) (AID 2282965); conditions: HepG2 TCF/beta-catenin cis-reporter transcription, actives raise or lower the signal
Outline: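 Endogenous TCF/LEF activity read as reporter transcript level via RT-PCR and capillary electrophoresis fluorescence in transfected HepG2, 24 h exposure; gain or loss of signal fitted against DMSO controls.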

[11] = ATG_TAL_CIS: Attagene CIS-FACTORIAL HepG2 Assay for human TAL Basal Promoter (AID 2282966); conditions: HepG2 Attagene cis-factorial TAL promoter reporter; actives raise or lower the signal;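 also: background control endpoint measuring basal TAL promoter reporter mRNA not a specific factor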
Outline: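 Basal-promoter background-control endpoint from a multiplexed HepG2 reporter panel. Cells were exposed 24 h, then reporter mRNA was read by RT-PCR/CE fluorescence and fitted in both directions relative to DMSO.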

[12] = ATG_TGFb_CIS: Attagene CIS-FACTORIAL HepG2 Assay for human Transforming Growth Factor (TGF) (AID 2282967); conditions: HepG2 Attagene CIS TGFb reporter, mRNA transcription; actives raise or lower the signal
Outline: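 HepG2 cells transiently transfected with cis-promoter-driven multiplexed reporter units; 24 h compound exposure. Reporter mRNA measured by RT-PCR, 6-FAM labeling, HpaI digestion and capillary electrophoresis; bidirectional fit versus DMSO baseline.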

[13] = ATG_VDRE_CIS: Attagene CIS-FACTORIAL HepG2 Assay for human Vitamin D Receptor Element (VDRE) (AID 2282968); conditions: HepG2 VDRE cis-reporter transcription, actives raise or lower the signal
Outline: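 Measures endogenous factor activity through cis-element-driven reporter transcripts in transiently transfected HepG2. Cells are treated 24 h; reporter mRNA is quantified by RT-PCR and capillary electrophoresis; fitting is bidirectional.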

[14] = biological target: Nuclear receptor subfamily 1 group I member 3 (Homo sapiens) (UniProt Q14994); experiment: ATG_CAR_TRANS: Attagene TRANS-FACTORIAL HepG2 Assay for human Constitutive Androstane Receptor (CAR) (AID 2282969; active = hit-call score of the fitted dose curve at least 0.9, where 1 is the maximum;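 also: activators raise reporter mRNA above DMSO so AC50 marks induction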); conditions: HepG2 Attagene TRANS-FACTORIAL CAR reporter
Outline: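 Signal is reporter mRNA induction relative to DMSO, measured 24 h after dosing by RT-PCR with fluorescent primer extension and capillary electrophoresis. Human HepG2 liver cells carried transiently transfected chimeric NR-Gal4/GAL4-UAS reporter constructs.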

[15] = biological target: Estrogen receptor (Homo sapiens) (UniProt P03372); experiment: ATG_ERa_TRANS: Attagene TRANS-FACTORIAL HepG2 Assay for human Estrogen Receptor alpha (ERa) (AID 2282970; active = hit-call score of the fitted dose curve at least 0.9, where 1 is the maximum); conditions: HepG2 Attagene TRANS ERa GAL4 reporter, mRNA
Outline: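 Gal4-fusion ERa transactivation, measured as reporter transcript level in transiently transfected HepG2 cells. Exposure 24 h; RT-PCR plus capillary electrophoresis with fluorescence detection.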

[16] = biological target: Steroid hormone receptor ERR1 (Homo sapiens) (UniProt P11474); experiment: ATG_ERRa_TRANS: Attagene TRANS-FACTORIAL HepG2 Assay for human Estrogen-Related Receptor alpha (ERRa) (AID 2282971; active = hit-call score of the fitted dose curve at least 0.9, where 1 is the maximum); conditions: HepG2 Attagene TRANS reporter, ERRa transactivation
Outline: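 HepG2 cells transiently transfected with GAL4-UAS reporter units and chimeric NR-Gal4 constructs; after 24 hour compound incubation, reporter mRNA quantified by RT-PCR, fluorescent labelling and capillary electrophoresis, gain of signal versus DMSO.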

[17] = biological target: X-box-binding protein 1 (Homo sapiens) (UniProt P17861); experiment: ATG_Xbp1_CIS: Attagene CIS-FACTORIAL HepG2 Assay for human X-box Binding Protein 1 (XBP1) (AID 2282972); conditions: HepG2 XBP1 cis-element reporter, Attagene multiplex; actives raise or lower the signal
Outline: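 Reporter transcripts were quantified by RT-PCR with fluorescent primer extension and capillary electrophoresis after 24 h chemical exposure. Cells: transiently transfected HepG2 carrying cis-regulated reporter constructs; data fitted bidirectionally relative to DMSO.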

[18] = biological target: Androgen receptor (Homo sapiens) (UniProt P10275); experiment: ATG_AR_TRANS: Attagene TRANS-FACTORIAL HepG2 Assay for human Androgen Receptor (AR) (AID 2282973; active = hit-call score of the fitted dose curve at least 0.9, where 1 is the maximum); conditions: HepG2 Attagene TRANS-FACTORIAL AR reporter transcription
Outline: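 HepG2 cells transiently transfected with AR-Gal4 chimera and GAL4-UAS reporter units; chemical exposure 24 h. Reporter mRNA quantified by RT-PCR with fluorescent labelling and capillary electrophoresis; gain-of-signal fitted against DMSO.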

[19] = ATG_M_19_TRANS: Attagene TRANS-FACTORIAL HepG2 Assay for M19 Transcription Factor (Internal Marker) (AID 2282974; active = hit-call score of the fitted dose curve at least 0.9, where 1 is the maximum); conditions: HepG2 Attagene TRANS-FACTORIAL M19 internal marker reporter
Outline: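 Background-control readout: after 24 h chemical exposure of transfected HepG2 carrying GAL4-driven reporter units, RNA was reverse-transcribed, amplified, fluorescently labeled and sized by capillary electrophoresis; gain-of-signal fit against DMSO.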

[20] = ATG_Sox_CIS: Attagene CIS-FACTORIAL HepG2 Assay for human SRY-box transcription factor (SOX) (AID 2282960); conditions: HepG2 Attagene cis-factorial SOX reporter, mRNA; actives raise or lower the signal
Outline: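 Reporter transcripts, measured by RT-PCR and capillary electrophoresis of labelled fragments, report endogenous SOX transcription factor activity. Transiently transfected human HepG2 cells receive chemical for 24 h; changes in either direction are fitted relative to DMSO.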

Measured: AC50

Chain of Signal transducer and activator of transcription 3 (Homo sapiens) (P40763 whole entry, looked up): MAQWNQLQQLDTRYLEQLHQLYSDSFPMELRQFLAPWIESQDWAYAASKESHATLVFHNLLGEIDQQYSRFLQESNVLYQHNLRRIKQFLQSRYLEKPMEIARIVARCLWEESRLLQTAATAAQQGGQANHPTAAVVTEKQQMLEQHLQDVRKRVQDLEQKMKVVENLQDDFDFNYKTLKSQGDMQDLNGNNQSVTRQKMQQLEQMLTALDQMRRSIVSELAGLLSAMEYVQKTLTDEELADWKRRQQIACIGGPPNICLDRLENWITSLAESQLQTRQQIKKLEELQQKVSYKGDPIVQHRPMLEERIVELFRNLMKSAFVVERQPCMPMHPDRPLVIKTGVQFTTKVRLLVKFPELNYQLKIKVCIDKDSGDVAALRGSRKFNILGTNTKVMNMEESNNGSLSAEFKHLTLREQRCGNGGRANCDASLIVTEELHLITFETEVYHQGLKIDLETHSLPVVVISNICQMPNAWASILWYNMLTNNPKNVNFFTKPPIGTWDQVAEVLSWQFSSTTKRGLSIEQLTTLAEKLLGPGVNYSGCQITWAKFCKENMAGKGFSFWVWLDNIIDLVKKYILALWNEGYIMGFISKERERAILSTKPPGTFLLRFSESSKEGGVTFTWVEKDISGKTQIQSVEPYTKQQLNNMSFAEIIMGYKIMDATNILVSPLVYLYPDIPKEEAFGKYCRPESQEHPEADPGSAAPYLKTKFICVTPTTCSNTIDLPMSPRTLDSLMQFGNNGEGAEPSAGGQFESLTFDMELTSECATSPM
Chain of Nuclear receptor subfamily 1 group I member 3 (Homo sapiens) (Q14994 whole entry, looked up, the tested form may be a part): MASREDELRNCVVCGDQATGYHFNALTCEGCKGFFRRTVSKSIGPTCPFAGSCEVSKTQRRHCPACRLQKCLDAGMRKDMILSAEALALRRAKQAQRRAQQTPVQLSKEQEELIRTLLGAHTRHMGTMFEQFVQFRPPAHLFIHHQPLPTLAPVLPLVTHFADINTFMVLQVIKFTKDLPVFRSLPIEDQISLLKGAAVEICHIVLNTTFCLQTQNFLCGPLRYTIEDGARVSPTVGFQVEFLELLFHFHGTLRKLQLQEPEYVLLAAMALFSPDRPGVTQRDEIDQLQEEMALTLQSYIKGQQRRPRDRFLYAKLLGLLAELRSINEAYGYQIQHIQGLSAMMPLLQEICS
Chain of X-box-binding protein 1 (Homo sapiens) (P17861 whole entry, looked up): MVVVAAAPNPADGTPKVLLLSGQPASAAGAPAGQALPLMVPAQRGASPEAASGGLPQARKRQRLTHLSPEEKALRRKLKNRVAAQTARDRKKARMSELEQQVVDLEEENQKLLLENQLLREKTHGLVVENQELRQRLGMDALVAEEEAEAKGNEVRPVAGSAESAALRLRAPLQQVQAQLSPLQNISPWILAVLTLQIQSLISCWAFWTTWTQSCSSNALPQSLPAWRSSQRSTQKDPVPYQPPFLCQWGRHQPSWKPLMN
Chain of Steroid hormone receptor ERR1 (Homo sapiens) (P11474 whole entry, looked up, the tested form may be a part): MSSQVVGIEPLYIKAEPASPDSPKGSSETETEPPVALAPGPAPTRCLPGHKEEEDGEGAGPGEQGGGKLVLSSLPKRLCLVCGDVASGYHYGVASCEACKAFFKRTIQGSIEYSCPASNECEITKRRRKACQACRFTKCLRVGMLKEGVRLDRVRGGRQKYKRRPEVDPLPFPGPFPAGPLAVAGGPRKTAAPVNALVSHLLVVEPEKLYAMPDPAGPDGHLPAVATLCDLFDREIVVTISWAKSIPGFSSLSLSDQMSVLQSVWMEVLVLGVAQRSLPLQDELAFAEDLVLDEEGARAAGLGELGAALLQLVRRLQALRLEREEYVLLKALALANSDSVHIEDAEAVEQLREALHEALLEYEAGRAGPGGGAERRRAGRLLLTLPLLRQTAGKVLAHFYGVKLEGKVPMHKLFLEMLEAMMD
Chain of Androgen receptor (Homo sapiens) (P10275 whole entry, looked up, the tested form may be a part): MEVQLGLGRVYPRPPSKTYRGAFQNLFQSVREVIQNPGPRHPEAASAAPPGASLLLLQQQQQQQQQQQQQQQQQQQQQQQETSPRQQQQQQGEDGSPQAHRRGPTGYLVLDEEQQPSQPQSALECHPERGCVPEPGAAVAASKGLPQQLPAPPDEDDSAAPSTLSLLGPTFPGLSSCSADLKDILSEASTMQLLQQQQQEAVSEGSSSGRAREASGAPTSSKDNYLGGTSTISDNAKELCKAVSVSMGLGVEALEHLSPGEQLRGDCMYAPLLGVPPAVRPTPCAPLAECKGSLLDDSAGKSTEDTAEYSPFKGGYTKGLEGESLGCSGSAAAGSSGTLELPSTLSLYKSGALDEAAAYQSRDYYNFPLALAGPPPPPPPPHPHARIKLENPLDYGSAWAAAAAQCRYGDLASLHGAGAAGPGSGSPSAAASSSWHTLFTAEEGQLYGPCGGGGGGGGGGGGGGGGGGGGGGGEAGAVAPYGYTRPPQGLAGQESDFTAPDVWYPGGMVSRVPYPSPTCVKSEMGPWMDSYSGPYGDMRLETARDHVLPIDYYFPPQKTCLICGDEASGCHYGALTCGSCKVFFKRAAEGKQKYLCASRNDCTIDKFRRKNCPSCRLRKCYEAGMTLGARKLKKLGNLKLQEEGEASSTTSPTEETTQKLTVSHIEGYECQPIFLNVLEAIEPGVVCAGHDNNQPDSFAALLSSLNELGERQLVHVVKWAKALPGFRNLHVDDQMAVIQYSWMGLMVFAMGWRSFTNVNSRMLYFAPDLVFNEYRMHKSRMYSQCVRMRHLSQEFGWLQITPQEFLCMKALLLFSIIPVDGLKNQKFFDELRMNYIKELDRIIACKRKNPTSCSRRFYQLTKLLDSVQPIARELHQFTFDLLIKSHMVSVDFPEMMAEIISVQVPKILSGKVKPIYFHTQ
Chain of Estrogen receptor (Homo sapiens) (P03372 whole entry, looked up, the tested form may be a part): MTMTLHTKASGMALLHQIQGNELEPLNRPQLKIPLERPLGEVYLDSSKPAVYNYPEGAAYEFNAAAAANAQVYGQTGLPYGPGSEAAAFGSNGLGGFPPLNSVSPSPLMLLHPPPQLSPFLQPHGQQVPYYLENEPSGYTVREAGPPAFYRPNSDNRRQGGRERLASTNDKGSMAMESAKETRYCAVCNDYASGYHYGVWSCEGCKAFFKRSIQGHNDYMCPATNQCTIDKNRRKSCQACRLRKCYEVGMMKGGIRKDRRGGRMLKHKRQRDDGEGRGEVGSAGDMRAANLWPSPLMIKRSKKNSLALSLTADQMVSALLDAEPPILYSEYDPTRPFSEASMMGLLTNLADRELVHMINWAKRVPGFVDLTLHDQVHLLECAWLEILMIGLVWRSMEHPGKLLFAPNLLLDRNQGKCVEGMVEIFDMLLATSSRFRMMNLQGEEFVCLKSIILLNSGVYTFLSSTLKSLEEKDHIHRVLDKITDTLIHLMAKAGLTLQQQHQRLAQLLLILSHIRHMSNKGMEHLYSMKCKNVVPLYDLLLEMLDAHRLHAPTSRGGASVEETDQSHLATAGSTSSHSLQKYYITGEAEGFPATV
Chain of Paired box protein Pax-6 (Homo sapiens) (P26367 whole entry, looked up): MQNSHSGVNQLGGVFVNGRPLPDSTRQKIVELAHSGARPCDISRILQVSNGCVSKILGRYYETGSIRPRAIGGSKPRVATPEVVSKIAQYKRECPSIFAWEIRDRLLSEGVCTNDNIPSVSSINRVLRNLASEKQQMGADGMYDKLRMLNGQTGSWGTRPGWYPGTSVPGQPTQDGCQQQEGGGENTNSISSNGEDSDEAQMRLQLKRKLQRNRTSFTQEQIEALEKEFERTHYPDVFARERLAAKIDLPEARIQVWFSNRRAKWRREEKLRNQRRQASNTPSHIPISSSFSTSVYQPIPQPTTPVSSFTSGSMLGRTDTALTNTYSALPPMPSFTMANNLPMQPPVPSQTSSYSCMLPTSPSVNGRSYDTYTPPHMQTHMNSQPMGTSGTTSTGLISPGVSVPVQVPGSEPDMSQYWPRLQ
Chain of Transcription factor Sp1 (Homo sapiens) (P08047 whole entry, looked up): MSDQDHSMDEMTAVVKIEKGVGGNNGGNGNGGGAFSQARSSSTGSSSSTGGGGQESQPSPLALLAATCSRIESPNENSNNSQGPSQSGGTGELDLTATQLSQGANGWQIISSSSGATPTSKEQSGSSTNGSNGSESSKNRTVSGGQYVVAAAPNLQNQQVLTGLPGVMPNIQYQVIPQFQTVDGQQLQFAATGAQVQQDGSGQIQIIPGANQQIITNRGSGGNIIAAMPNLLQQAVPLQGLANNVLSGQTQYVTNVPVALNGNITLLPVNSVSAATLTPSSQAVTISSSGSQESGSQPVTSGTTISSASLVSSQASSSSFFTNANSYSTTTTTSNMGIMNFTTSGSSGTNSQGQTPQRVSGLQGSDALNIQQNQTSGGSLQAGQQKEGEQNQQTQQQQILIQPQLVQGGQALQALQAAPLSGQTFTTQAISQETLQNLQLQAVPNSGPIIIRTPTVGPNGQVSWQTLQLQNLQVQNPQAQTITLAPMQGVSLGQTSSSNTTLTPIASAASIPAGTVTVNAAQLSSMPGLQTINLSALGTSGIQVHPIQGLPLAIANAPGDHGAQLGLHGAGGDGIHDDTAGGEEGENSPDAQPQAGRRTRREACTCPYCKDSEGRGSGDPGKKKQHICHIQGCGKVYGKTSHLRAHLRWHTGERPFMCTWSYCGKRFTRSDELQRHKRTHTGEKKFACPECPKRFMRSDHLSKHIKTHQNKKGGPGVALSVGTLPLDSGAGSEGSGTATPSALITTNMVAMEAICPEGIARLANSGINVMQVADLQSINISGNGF

COc1nc(C)nc(NC(=O)NS(=O)(=O)c2ccccc2CCC(F)(F)F)n1
active: [3] 18.9 µM and 50 µM and 33.4 µM
not listed: [20]
inactive: all other assays above

COC(=O)c1ccccc1C(=O)OC
active: [3] 32.8 µM
not listed: [4] | [18] | [20]
inactive: all other assays above

O=C(Nc1ccccc1)Nc1ccnc(Cl)c1
active: [4] 22.6 µM | [5] 67.2 µM | [20] 11.9 µM | [6] 24.9 µM | [7] 13.1 µM | [13] 50 µM
not listed: [1] | [14]
inactive: all other assays above

CC(C)(C)c1ccc(CSc2cnn(C(C)(C)C)c(=O)c2Cl)cc1
active: [1] 0.527 µM | [3] 2.14 µM | [5] 1.88 µM | [6] 0.0129 µM | [13] 0.574 µM | [15] 26.5 µM
not listed: [4] | [18] | [19] | [20]
inactive: all other assays above

CCNc1nc(Cl)nc(NCC)n1
active: [3] 32.7 µM
not listed: [4] | [15] | [18]
inactive: all other assays above

Fc1ccc(Oc2ccnc3cc(Cl)cc(Cl)c23)cc1
active: [4] 2.17 µM
not listed: [16] | [18] | [20]
inactive: all other assays above

CC1COC(Cn2cncn2)(c2ccc(Oc3ccc(Cl)cc3)cc2Cl)O1 (stereo not drawn)
active: [3] 2 µM | [4] 3.17 µM | [7] 1.97 µM | [12] 3.17 µM | [13] 3.17 µM
not listed: [1] | [5] | [14] | [18] | [19] | [20]
inactive: all other assays above

From PubChem BioAssay (EPA / NIEHS)
